In ChEMBL document CHEMBL1157539, “Thousands of chemical starting points for antimalarial lead identification” (Nature, 2010):

The compounds below were run on HepG2 (assay: GSK_TCMDC: Percent inhibition of human HepG2 cell line. Test compounds present at 10uM.).
Format: functional
Work on `Fc1ccc2[nH]c(-c3cccc(-c4ccc(CN5CCN(c6cnccn6)CC5)cc4)c3)nc2c1.O=C(O)C(F)(F)F` yielded an Inhibition of 19%.
`Cc1ccc(Cn2nc(Cl)c(N3CCNCC3)cc2=O)cc1NC(=O)Nc1ccc(-c2ccccc2)cc1.O=C(O)C(F)(F)F` gave an Inhibition of 100%.
With `CCn1cnc2c(N3CCCCS3(=O)=O)cc(C(=O)N[C@@H](Cc3ccccc3)[C@H](O)CNC3CCOCC3)cc21` the Inhibition was 7%.
Work on `Cc1ccc(CN2CCCN(Cc3ccc(C(=O)Nc4ccc(Cl)cc4)cc3)CC2)s1.O=C(O)C(F)(F)F` yielded an Inhibition of 53%.
In the case of `COc1cc2nc(NCCc3ccccc3)nc(NCCc3ccccc3)c2cc1OC`, the Inhibition is reported as 99%.
Work on `CCCc1ccc(C(=O)N2C(c3nccs3)C(C(N)=O)CC2(CC(C)C)C(=O)O)cc1` (configuration not stated) yielded an Inhibition of 16%.
Compound `Cc1c(S(=O)(=O)Nc2ccc3nccc(N4CC(C)NC(C)C4)c3c2)sc2ccc(Cl)cc12.Cl` (configuration not stated) has an Inhibition of 0%.
